Inconclusive results are not listed. The source made the active and inactive calls. Unless noted, calls come from the whole dose curve; as a rule, active = well fitted curve in the direction sought with a large enough effect in the repeat runs; inconclusive = weak or mixed curves; inactive = no such curve, though single readings can be large; an effect the other way counts as inactive or inconclusive.
Legend:
[1] = qHTS assay for small molecule agonists of the p53 signaling pathway (AID 651631; calls by dose curve; note: nearly all actives have a fitted effect of over 15% in size)
How it was run: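 Quantitative high-throughput format: 4,000 p53RE-bla HCT-116 cells/well, 5 h pre-incubation, 16 h compound exposure at 37 °C, 2 h room-temperature substrate step, fluorescence intensity measured.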

[2] = qHTS assay for small molecules that induce genotoxicity in human embryonic kidney cells expressing luciferase-tagged ATAD5 (AID 651632); note: nearly all actives have a fitted effect of over 15% in size
How it was run: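 Concentration-response screen for ATAD5 upregulation in HEK293T luciferase reporter cells; 16 hr treatment at 37C, then luminescence after 30 min with Amplite at room temperature.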

[3] = qHTS assay for small molecule agonists of the p53 signaling pathway - cell viability (AID 651633; calls by dose curve;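 note: p53RE-bla HCT reporter cells with a stable beta-lactamase p53 reporter; series mostly up to about 83 µM; nearly all actives have a fitted effect of over 30% in size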)
How it was run: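 p53RE-bla cells were treated with compound for 16 hours at 37 C. Cytotoxicity was then measured as CellTiter-Glo luminescence after 30 min at room temperature.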

[4] = qHTS assay for small molecules that induce genotoxicity in human embryonic kidney cells expressing luciferase-tagged ATAD5 - cell viability (AID 651634; calls by dose curve; note: nearly all actives have a fitted effect of over 25% in size)
How it was run: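 15.5 hr compound or vehicle exposure of HEK293T cells expressing luciferase-tagged ATAD5 at 37C; live-cell protease activity is read by fluorescence after 30 min of CellTiter-Fluor.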

[5] = qHTS assay for small molecule disruptors of the mitochondrial membrane potential - cell viability (AID 720634; calls by dose curve;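 note: human HepG2 liver cancer cells; series mostly up to about 83 µM; nearly all actives have a fitted effect of over 20% in size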)
How it was run: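 In this qHTS format, HepG2 cells plated overnight were pinned with compound, incubated 1 hr, and assayed for ATP luminescence with CellTiter-Glo after m-MPI dye addition.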

[6] = qHTS assay to test for compound auto fluorescence at 590 nm (red) in HepG2 cells (AID 720674)
How it was run: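 Fluorescence at 590 nm emission following 540 nm excitation was recorded from HepG2 wells one hour after compound transfer, with DMSO-only wells as vehicle and Rose Bengal sodium equivalency as the scale.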

[7] = qHTS assay to test for compound auto fluorescence at 535 nm (green) in HepG2 cells (AID 720675)
[8] = qHTS assay to test for compound auto fluorescence at 460 nm (blue) in HEK293 cells (AID 720678)
How it was run: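 HEK293 cells (2,000 per well, medium with 10% dialyzed FBS) attached for 4-5 hr at 37C, then received compound and stood overnight at 37C, 5% CO2. Blue fluorescence was read at Ex/Em 405/460 nm and expressed relative to triamterene.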

[9] = qHTS assay to test for compound auto fluorescence at 590 nm (red) in HEK293 cells (AID 720679)
How it was run: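 HEK293 cells (2,000/well, medium with 10% dialyzed FBS) attached for 4-5 hr at 37C, received 23 nL compound and were incubated overnight at 37C, 5% CO2. Red fluorescence was then read at 540/590nm Ex/Em, referenced to Rose Bengal sodium.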

[10] = qHTS assay to test for compound auto fluorescence at 535 nm (green) in HEK293 cells (AID 720680)
[11] = qHTS assay to test for compound auto fluorescence at 460 nm (blue) in HEK293 cell free culture (AID 720681)
How it was run: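 Compounds were added to cell-free DMEM with 10% FBS and fluorescence read directly. The blue channel used 405 nm excitation and 460 nm emission, with triamterene as the reference fluorophore.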

[12] = qHTS assay to test for compound auto fluorescence at 535 nm (green) in HEK293 cell free culture (AID 720682)
How it was run: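 Measurement is a direct plate read of green fluorescence (485 nm in, 535 nm out) after compound addition to serum-supplemented DMEM lacking cells, with fluorescein used to express intensities.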

[13] = qHTS assay to test for compound auto fluorescence at 590 nm (red) in HEK293 cell free culture (AID 720683)
How it was run: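 Cell-free wells of DMEM with 10% FBS received compound, and intrinsic fluorescence was read at excitation/emission 540/590 nm. Values expressed as equivalence to Rose Bengal sodium.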

[14] = qHTS assay to test for compound auto fluorescence at 590 nm (red) in HepG2 cell free culture (AID 720684)
How it was run: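 Rose Bengal sodium served as the reference for red signal. Test compounds were dispensed into serum-containing MEM (10% FBS) without cells, and plates were read at 540/590 nm.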

[15] = qHTS assay to test for compound auto fluorescence at 460 nm (blue) in HepG2 cell free culture (AID 720685)
How it was run: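 Cell-free plates of MEM plus 10% FBS received 23 nL compound or DMSO vehicle; blue-channel (405/460 nm) intensity scored against triamterene as reference fluorophore.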

[16] = qHTS assay to test for compound auto fluorescence at 535 nm (green) in HepG2 cell free culture (AID 720686)
[17] = qHTS assay to test for compound auto fluorescence at 460 nm (blue) in HepG2 cells (AID 720687)
How it was run: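 HepG2 cells in MEM with 10% FBS, attached overnight at 37 C, were exposed to compound or DMSO for 1 hr at 37 C, 5% CO2. Blue fluorescence was read at 405/460 nm, with triamterene as reference fluorophore.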

[18] = qHTS assay for small molecule disruptors of the mitochondrial membrane potential (AID 720635)
How it was run: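 HepG2 cells exposed to compound 1 hr at 37C, then Mito-MPS dye 30 min. Ratio read of aggregate (540/590 nm) versus monomer (490/535 nm) fluorescence.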

[19] = molecular target: Glucocorticoid receptor (Homo sapiens) (UniProt P04150); test: qHTS assay to identify small molecule agonists of the glucocorticoid receptor (GR) signaling pathway (AID 720691; active = well fitted activation curve with a large enough effect in the signal ratio in the repeat runs, not every such curve was filed as active; the % refers to the signal ratio)
How it was run: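 Measures GR pathway activation through a GRE-beta-lactamase reporter stably integrated in HeLa cells, with 18 h compound treatment at 37 C and fluorescence detection using a FRET substrate.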

[20] = molecular target: Glucocorticoid receptor (Homo sapiens) (UniProt P04150); test: qHTS assay to identify small molecule antagonists of the glucocorticoid receptor (GR) signaling pathway (AID 720692; active = well fitted inhibition curve with a large enough effect in the signal ratio in the repeat runs, not every such curve was filed as active; the % refers to the signal ratio)
How it was run: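 Tox21 10K library screened in concentration-response for blockade of dexamethasone (5 nM final)-induced GRE-bla reporter activity in HeLa cells; 18 h treatment, fluorescence read.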
% is set by controls: 0 for no effect and ±100 for the full control effect.

Glucocorticoid receptor (Homo sapiens), sequence (P04150 whole entry, looked up): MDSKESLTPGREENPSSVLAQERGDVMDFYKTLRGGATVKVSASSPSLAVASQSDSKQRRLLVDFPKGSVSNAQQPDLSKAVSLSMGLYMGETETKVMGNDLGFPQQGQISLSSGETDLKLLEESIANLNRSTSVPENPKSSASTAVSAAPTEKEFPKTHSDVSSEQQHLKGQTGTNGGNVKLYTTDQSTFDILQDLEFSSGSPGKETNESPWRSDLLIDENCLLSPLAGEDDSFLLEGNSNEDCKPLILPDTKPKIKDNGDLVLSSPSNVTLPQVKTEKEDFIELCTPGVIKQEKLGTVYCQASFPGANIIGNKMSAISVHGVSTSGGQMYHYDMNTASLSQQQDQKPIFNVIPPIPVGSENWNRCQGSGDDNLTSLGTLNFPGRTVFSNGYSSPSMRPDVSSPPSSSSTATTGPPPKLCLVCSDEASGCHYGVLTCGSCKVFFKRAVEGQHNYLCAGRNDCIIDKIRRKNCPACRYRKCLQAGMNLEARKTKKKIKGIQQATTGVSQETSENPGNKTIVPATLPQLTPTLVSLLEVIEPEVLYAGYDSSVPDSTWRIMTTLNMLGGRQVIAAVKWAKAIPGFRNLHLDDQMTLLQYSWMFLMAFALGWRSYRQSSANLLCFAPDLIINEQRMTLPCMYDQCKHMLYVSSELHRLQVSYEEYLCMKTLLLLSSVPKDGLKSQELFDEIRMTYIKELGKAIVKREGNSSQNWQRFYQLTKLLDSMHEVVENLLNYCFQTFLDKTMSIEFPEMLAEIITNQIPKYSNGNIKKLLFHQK

COc1ccccc1N1CCN(CCCNc2cc(=O)n(C)c(=O)n2C)CC1
inactive: Potency [1] | Potency [2] | Potency [3] | Potency [4] | Potency [5] | outcome [6] | outcome [7] | outcome [8] | outcome [9] | outcome [10] | outcome [11] | outcome [12] | outcome [13] | outcome [14] | outcome [15] | outcome [16] | outcome [17]

CCc1nnc(NS(=O)(=O)c2ccc(N)cc2)s1
inactive: Potency [1] | Potency [2] | Potency [3] | Potency [4] | Potency [5] | outcome [6] | outcome [7] | outcome [8] | outcome [9] | outcome [10] | outcome [11] | outcome [12] | outcome [13] | outcome [14] | outcome [15] | outcome [16] | outcome [17]

Cc1ccc(C=O)s1
inactive: Potency [1] | Potency [2] | Potency [3] | Potency [4] | Potency [5] | Potency [18] | outcome [6] | outcome [7] | outcome [8] | outcome [9] | outcome [12] | outcome [14] | outcome [15] | outcome [17]

CCCNC(C)C(=O)Nc1c(C)csc1C(=O)OC (centres undefined)
inactive: Potency [1] | Potency [2] | Potency [3] | Potency [4] | Potency [5] | Potency [18] | fluorescence, relative to Rose Bengal [6] 0.288% [at 18.6 µM] | fluorescence, % of fluorescein control [7] -0.0675% [at 18.6 µM] | fluorescence, % of triamterene [8] -0.0757% [at 18.6 µM] | fluorescence, % of fluorescent control [9] -0.0511% [at 18.6 µM] | fluorescence, % of fluorescein [10] -0.0722% [at 18.6 µM] | activity change [12] -0.0482% [at 18.6 µM] | fluorescence, % of fluorescent control [13] 0.0164% [at 18.6 µM] | fluorescence, % of Rose Bengal [14] -0.056% [at 18.6 µM] | fluorescence, % of fluorescein control [16] 0.063% [at 18.6 µM] | fluorescence, % of fluorescent control [17] 0.025% [at 18.6 µM] | Potency [19] | Potency [20]

CCCCNc1cc(C(=O)O)cc(S(N)(=O)=O)c1Oc1ccccc1
inactive: Potency [1] | Potency [2] | Potency [3] | Potency [4] | Potency [5] | fluorescence, relative to Rose Bengal [6] -0.242% [at 18.6 µM] | fluorescence, % of fluorescein control [7] 0.0391% [at 18.6 µM] | fluorescence, % of triamterene [8] 0.191% [at 18.6 µM] | fluorescence, % of fluorescent control [9] -0.225% [at 18.6 µM] | fluorescence, % of fluorescein [10] -0.0725% [at 18.6 µM] | fluorescence, % of fluorescent control [11] -0.0083% [at 18.6 µM] | activity change [12] -0.0379% [at 18.6 µM] | fluorescence, % of fluorescent control [13] -0.0094% [at 18.6 µM] | fluorescence, % of Rose Bengal [14] 0.449% [at 18.6 µM] | fluorescence, % of fluorescent control [15] -0.0399% [at 18.6 µM] | fluorescence, % of fluorescein control [16] 0.0191% [at 18.6 µM]

CN(C)Cc1ccccc1
inactive: Potency [1] | Potency [2] | Potency [3] | Potency [4] | Potency [5] | Potency [18] | outcome [6] | outcome [7] | outcome [8] | outcome [9] | outcome [10] | outcome [11] | outcome [12] | outcome [13] | outcome [15] | outcome [17] | Potency [19] | Potency [20]

NC/C=C/C(=O)O
inactive: Potency [1] | Potency [2] | Potency [3] | Potency [4] | Potency [5] | Potency [18] | outcome [6] | outcome [7] | outcome [8] | outcome [9] | outcome [10] | outcome [11] | outcome [12] | outcome [13] | outcome [14] | outcome [16] | outcome [17] | Potency [19] | Potency [20]

From PubChem BioAssay (Tox21)
